Assay outcomes: PubChem, The Scripps Research Institute Molecular Screening Center
Only some compounds are listed: those with a hit (about 2.3% of all), similar ones and a draw of the others.
M1 PAM parental: counter-screen for M1 PAMs: effect in parental CHO-K1 cells; ATP EC20, Fluo-8 calcium fluorescence; 0% at ATP EC20, 100% at ATP max; activation, % at 3 µM; actives 0.02% (n = 360,000);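 active = activation above the run cutoff, the mean activation of all test compounds plus 3 SD, cut at about 40% in these data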;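 note: peak over basal fluorescence ratio in a 140 s read after ATP addition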
CHRM1 agonist: agonists of human M1 muscarinic receptor. P11229. CHO-K1 hM1, Fluo-8 calcium fluorescence, agonist mode; 0% DMSO, 100% acetylcholine EC100. activation, % at 3 µM. actives 0.33% (n = 360,000);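 active = activation above the run's mean compound activation plus 3 SD, cut at about 16% in these data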;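 note: peak over basal fluorescence ratio within a 140 s kinetic read after compound addition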
Target sequence (P11229 whole entry, looked up): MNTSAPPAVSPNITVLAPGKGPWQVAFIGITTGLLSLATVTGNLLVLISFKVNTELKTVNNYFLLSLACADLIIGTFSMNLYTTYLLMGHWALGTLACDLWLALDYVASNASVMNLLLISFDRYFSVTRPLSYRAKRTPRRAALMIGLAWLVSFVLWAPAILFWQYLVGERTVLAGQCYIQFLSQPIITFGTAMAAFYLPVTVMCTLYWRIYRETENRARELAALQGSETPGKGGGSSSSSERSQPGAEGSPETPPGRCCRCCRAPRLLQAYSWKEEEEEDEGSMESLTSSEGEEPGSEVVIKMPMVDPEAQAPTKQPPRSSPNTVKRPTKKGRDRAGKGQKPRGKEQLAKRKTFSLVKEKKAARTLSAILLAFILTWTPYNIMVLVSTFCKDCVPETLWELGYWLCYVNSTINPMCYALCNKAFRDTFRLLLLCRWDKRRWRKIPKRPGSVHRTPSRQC
CHRM1 PAM: potentiates human M1 receptor response to acetylcholine | CHO-K1 hM1, Fluo-8 calcium fluorescence, ACh EC20; 0% = ACh EC20, 100% = maximal ACh | P11229 | activation, % at 3 µM | actives 0.088% (n = 360,000) | AID 588819; in the data active = activation above about 19%, passing the limit was not always enough
CHO-K1 Ca antag: counter-screen for M1 antagonists: effect in parental CHO-K1 cells | ATP-induced calcium, Fluo-8 fluorescence | inhibition, % at 3 µM | actives 0.6% (n = 360,000);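 active = inhibition above a per-plate cutoff, the plate's mean sample inhibition plus 3 SD, cut at about 24% in these data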;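 note: 0% = DMSO plus EC80 ATP and 100% = DMSO alone without ATP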
M1 ag parental: counter-screen for M1 agonists: effect in parental CHO-K1 cells. Fluo-8 calcium fluorescence; scaled to maximal ATP response, vehicle zero. activation, % at 3 µM. actives 0.48% (n = 360,000); in the data active = activation above about 15%;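 note: untransfected CHO-K1 host cells lacking M1 receptor as counterscreen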
M1 antag: antagonists of human M1 muscarinic receptor. CHO-K1 hM1, Fluo-8 calcium fluorescence, ACh EC80 antagonist. inhibition, % at 3 µM. actives 1.3% (n = 360,000). AID 588852;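 active = percent inhibition above its own plate's cutoff, namely the mean of that plate's compound wells plus 3 SD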;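 note: peak over basal fluorescence ratio during 140 s after agonist addition; 0% = ACh EC80 plus DMSO and 100% = DMSO alone without agonist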
An asterisk follows results filed as active; . = no result shown.

SMILES | M1 PAM parental | CHRM1 agonist | CHRM1 PAM | CHO-K1 Ca antag | M1 ag parental | M1 antag
CCCCN(C)C(=O)c1ccc(Nc2nc(C(N)Cc3ccc(C(F)(F)F)cc3)cs2)nc1 (stereo not given) | 20 | 8 | 8 | -3 | 6 | 0
O=C(COC(=O)C12CC3CC(CC(O)(C3)C1)C2)Nc1ccc(Cl)cc1F | 9 | -3 | 2 | -15 | 2 | 2
N=c1c2c(n(Cc3ccc(Cl)c(Cl)c3)c3c1CCC3)CCCC2 | 22 | -4 | -16 | -4 | 1 | 20
O=C(c1coc2ccccc2c1=O)N1CCN(c2cccc(C(F)(F)F)c2)CC1 | 3 | -11 | -34 | -17 | 1 | 54*
CCc1nc2ccc(C(=O)NCCc3c[nH]c4ccccc34)cn2c1N(C)CCCc1ccccc1 | 11 | -8 | -18 | -14 | 1 | 15
O=C(N/N=C/c1cccnc1)c1ccc(CN2c3cccc4cccc(c34)S2(=O)=O)cc1 | 8 | 9 | -2 | -10 | 2 | 0
O=C(COC(=O)Cc1ccc(Br)cc1)NCc1ccc2c(c1)OCO2 | 9 | -2 | 13 | 6 | 0 | -11
N#C/C(=C/c1ccc(N2CCOCC2)o1)C(=O)NC1CCCCC1 | 13 | 10 | 3 | -7 | 7 | 2
CNC(=O)/C(C#N)=C/c1ccc(-c2ccccc2[N+](=O)[O-])o1 | -18 | -6 | 6 | 27* | 0 | 1
CCC1CCCCN1CCCNC(=O)Cn1c2ccccc2c2nc(=O)cc(C)n21 (stereo not given) | 3 | -6 | 0 | -14 | 0 | -9
C=CCOc1ccccc1CN1CCC(Cc2ccccc2)CC1 | 21 | -8 | -15 | -11 | 2 | 19
COc1ccc(C(C(=O)NC2CCCCC2)N(Cc2ccco2)C(=O)c2snc(C(N)=O)c2N)cc1 (stereo not given) | -2 | -1 | -12 | 11 | 5 | 25*
CC[C@]12c3[nH]c4cc(-c5ccco5)ccc4c3CCN1C(=O)[C@@H](CC(=O)NCCCN(C)C)C[C@@H]2C(=O)N1CCN(C(=O)C2CC2)CC1 | 2 | -10 | -14 | 3 | 0 | 21*
O=C(COc1cc2oc(=O)c3c(c2cc1Cl)CCC3)NCC(O)c1ccccc1 (stereo not given) | 4 | -2 | 2 | -11 | 1 | -3
CC(C)c1ccc(NC(=O)C[n+]2ccn(C3=C([O-])c4ccccc4C3=O)c2)cc1 | -5 | -6 | -8 | -3 | 18* | 8
COc1ccc(NC(=O)C2(C)CCN2C(=O)c2ccc(C(C)(C)C)cc2)cc1OC (stereo not given) | -13 | -2 | -1 | 6 | 3 | 10
CCN1C(=O)c2ccccc2S(=O)(=O)c2ccc(C(=O)N3CCOCC3)cc21 | 15 | -11 | 9 | -3 | 1 | -20
CN(C(=O)CN1C(=O)S/C(=C\c2ccccc2Cl)C1=O)C1CCS(=O)(=O)C1 (stereo not given) | 20 | -11 | 4 | 28* | 1 | -2
CCC(NC(=S)NCc1ccc(F)cc1)c1ccc(C(C)C)cc1 (stereo not given) | -4 | 2 | -23 | 0 | 8 | 97*
CN(C)C(=O)Nc1ccccc1CC[N+](=O)[O-] | 18 | -4 | 5 | -8 | 0 | -4
CCN(CC)CCOC(=O)/C=C/c1ccccc1 | -25 | -6 | -5 | 15 | 0 | 5
Cc1ccc(NC(=O)COC(=O)c2ccccc2F)cc1S(=O)(=O)N1CCCCC1 | -13 | 0 | -8 | -10 | 7 | 9
COCCCNC(=O)c1sc2ncn(CC(=O)Nc3ccc(C)c(Cl)c3)c(=O)c2c1C | 40* | -3 | 2 | -19 | 5 | -10
CCCCOc1ccc(/C=N/NC(=S)Nc2cc(C)ccc2C)cc1 | -5 | 0 | 8 | 28* | 2 | 2
CCn1c(SCc2ccccc2)nc2c1c(=O)[nH]c(=O)n2C | 20 | -3 | 3 | -18 | 1 | -8
SMILES | M1 PAM parental | CHRM1 agonist | CHRM1 PAM | CHO-K1 Ca antag | M1 ag parental | M1 antag
O=S1(=O)c2ccc(Br)cc2N2CCC[C@@H]2CN1Cc1ccc(Cl)cc1 | -8 | -6 | -23 | 3 | 0 | 24*
CCN1C(=O)[C@@H]2Cc3c([nH]c4ccccc34)C(c3ccc(OC)cc3)N2C1=S (stereo not given in full) | 9 | -4 | -31 | -5 | 6 | 71*
CC(CC(=O)Nc1nnc(C(C)(C)C)s1)c1ccccc1 (stereo not given) | -11 | 6 | 15 | 23 | 0 | -8
CCOC(=O)C1CCN(CCC(=O)Nc2cc(C)ccc2C)CC1 | 8 | -3 | -2 | -4 | 16* | 2
CCOc1cc(CN2CCCC(C(=O)c3cccc(C(F)(F)F)c3)C2)ccc1O (stereo not given) | 0 | -8 | -22 | -11 | 4 | 32*
Cc1cccc(OCCC(=O)OCC(=O)N2c3ccccc3NC(=O)C2(C)C)c1 | 12 | 1 | -10 | -7 | 13 | -1
OCC1(Cc2ccccc2)CCCN(Cc2ccc(-c3ccco3)cc2)C1 (stereo not given) | 11 | -8 | -24 | -11 | 4 | 44*
Cc1ccc(NC(=O)N2CCC(C(=O)c3ccc(F)cc3)CC2)cc1 | -1 | -3 | 5 | -13 | 3 | -2
O=C(C1CCN(Cc2ccc(Cl)cc2)CC1)N1CCN(C(c2ccccc2)c2ccccc2)CC1 | -4 | -7 | -27 | -2 | 1 | 99*
COc1ccc(OCC(=O)Nc2ccccc2C(=O)N2CCOCC2)cc1 | 4 | -1 | 6 | 4 | 17* | -4
CN(c1ccccc1)S(=O)(=O)c1ccc(C(=O)NCc2ccccc2CN2CCCC2)cc1 | -13 | -6 | -16 | 10 | 17* | 21
COc1ccc(/C=C/CN2CCN(CC(C)C)C(CCO)C2)cc1 (stereo not given) | 12 | -10 | -22 | 4 | -1 | 28*
CCOC(=O)C1CCCN(C2CC(=O)N(c3ccc(NC(C)=O)cc3)C2=O)C1 (stereo not given) | 9 | 36* | -12 | 1 | 0 | 6
CCC(c1nnnn1C1CCCC1)N1CCN(C/C=C/c2ccccc2)CC1 (stereo not given) | 14 | -3 | -4 | -10 | 6 | -20
CN1CCC(OC(c2ccccc2)c2ccc(Cl)cc2)C1 (stereo not given) | 15 | -1 | -31 | -12 | 6 | 100*
Cc1occc1C(=O)N1CCCC(Nc2ccc(F)c(F)c2)C1 (stereo not given) | 7 | -1 | 6 | 13 | 16* | -11
CCOC(=O)C1CCCN(CCC(=O)Nc2ccc(C)c(C)c2)C1 (stereo not given) | 11 | 15 | -7 | 0 | 1 | 1
CSc1ccccc1OCc1cc(C(=O)N2CCSCC2)no1 | 5 | -3 | 6 | -5 | 1 | 2
CNc1nc(-c2ccccc2)cc(C)c1S(C)(=O)=O | 9 | -3 | -5 | -10 | 0 | 13
COC(=O)CCCC(=O)N1CCCC(CNS(=O)(=O)c2ccc(OC)cc2)C1 (stereo not given) | 25 | -3 | 11 | -18 | 1 | -10
COC(=O)c1ccc2nc(-c3ccc(Cl)cc3)c(Cc3ccsc3)n2c1 | 8 | . | . | 0 | 0 | .
Cc1ccc(C(=O)NNC(=S)NC(=O)c2ccc(Cl)cc2Cl)cc1 | -13 | 105* | -25 | 13 | 107* | 46*
COC(=O)c1ccsc1NC(=O)CN1CCN(c2ncccn2)CC1 | -22 | 2 | 18 | 25* | 0 | -6
